These results are taken from the supplement of paper PMC12632987.

The experiment addresses T1, FBXL12, Q9NXK8.
T1 chain: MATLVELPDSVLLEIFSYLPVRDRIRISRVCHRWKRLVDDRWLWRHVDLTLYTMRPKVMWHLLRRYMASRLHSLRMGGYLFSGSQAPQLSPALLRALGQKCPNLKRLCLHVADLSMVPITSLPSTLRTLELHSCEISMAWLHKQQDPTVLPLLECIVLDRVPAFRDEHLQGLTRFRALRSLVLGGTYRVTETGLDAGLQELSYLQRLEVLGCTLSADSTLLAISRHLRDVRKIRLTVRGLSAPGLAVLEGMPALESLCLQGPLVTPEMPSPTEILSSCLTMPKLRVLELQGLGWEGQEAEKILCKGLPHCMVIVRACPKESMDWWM
Kind of experiment: median log2 fold change of GCK-ALFA target abundance (FLAG IP / Myc IP barcode read proportion) (log2 ratio); each designed protein is fused to an ALFA-tag nanobody in HEK293 cells to bring the named protein to FLAG-tagged glucokinase (GCK); Myc marks an untargeted standard; higher = target protein stabilised (more abundant). Conditions: target protein: 3xFLAG-MCP-GCK-ALFA reporter; HEK293 landing pad (RPLP). The procedure:
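LABEL-seq trans screen in HEK293 landing-pad cells. Each de novo designed 100-aa effector handle, binding the indicated effector (E3 ligase, DUB or autophagy protein), is fused to a constant NbALFA target handle and induced with 2 ug/mL doxycycline. A FLAG-MCP-GCK-ALFA target and a Myc-MCP standard reporter were transfected, and after 48 h circRNA barcodes were recovered by anti-FLAG and anti-Myc IP and sequenced. The value is the median across barcodes (at least 3 per design) of log2(FLAG/Myc read-proportion ratio), with the two transfection replicates pooled. Negative values mean degradation and positive values mean stabilisation of the target.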

B1: FBXL12_hotspot_186_31 (protein)
chain: KDLQVRVRLGLDLETTRSTLRYAVALAEALKARGLTASLRSLARSLRESAIEVLKKTKDEEIYEAILEALEELAKVVADDPEALAIVKEAIEEVERLKEE
As to B1, the “median log2 fold change” value was -0.132.

B2: FBXL12_hotspot_186_36 (protein)
chain: MELRVRFGPDDSVEQMRAGVDIAVAIVEGLAEAGRLEDFVEAARSLLDSLEANAARIKDPAHRAVFAEAVARLLEIAERVAKAYPENEDIKEVAERLKAA
As for B2, the “median log2 fold change” value was 0.111.

B3: FBXL12_hotspot_147_15 (protein)
chain: MEVTIRVVLGPGSESTVETAIALAAGLHEAGVEKIRIEVEAEDPEEALRAAERLAVEVGRKADVDEILAYDSRTGELLKRLDREEIKEIREEAERREREA
For B3, the “median log2 fold change” value amounted to 0.23.

B4: FBXL12_hotspot_186_28 (protein)
chain: SDLEVRVTLGEDLETTKSTLDYAVALAEALKARGLTGSLRSLARSFRESAIARLKKSDDPEIYDAILEAAEKLREVVADDPEAKAIIDEAIAEIKAIKAE
For B4, the “median log2 fold change” value came to 0.157.

B5: FBXL12_hotspot_186_34 (protein)
chain: MELKITLSEDMSVEQMEAGLKLAVEILQGLRDRELLDDLVAAARSLLKSLKENVARIKKPEFKEVAKKALEEVAKIVKEAAERFPEVEELKEVAKELEEA
In the case of B5, the “median log2 fold change” value is 0.294.

B6: FBXL12_hotspot_147_14 (protein)
chain: MKVTIRVVLEEGSETTVEMAIELAKGLHEAGVEEIRVEVEARDPEVALAAAERLAVEIGRGADVAEIRAFDRETGELLRRLDREEIRRIRAAAEEAEAAA
Consider B6, for which the “median log2 fold change” value worked out at 0.119.

B7: FBXL12_hotspot_186_32 (protein)
chain: MELRVSLSASMSVEQMRANAEIAVAIVEGLAERGLWEDLDAAARSLAASLRAAVERLQRPEAAAVAAEALERLAEIVARALEEHPENERLAATLAEIRAA
Turning to B7, the “median log2 fold change” value came out at 0.127.

B8: FBXL12_hotspot_186_27 (protein)
chain: QQLEFRVVTRLDPEITRSTLDTAIGLVESLLERGLIEQAKSAAEAILEEIERTLAESDDPEIHAILAESLRRLAEVLSRDPRLAPLLERARELLARIEAR
As to B8, the “median log2 fold change” value came to 0.108.

B9: FBXL12_hotspot_186_39 (protein)
chain: MELRVRFSEDMSVEQMRAGLDIAVAILEGLAERGRIEDLVAAARSLLDSLEAGRARIKDPAFDEVVDDALRRIAAILERAAERYPDNEELRAALERVRAA
Regarding B9, the “median log2 fold change” value came to 0.222.

B10: FBXL12_hotspot_141_10 (protein)
chain: RGLVIVIATAAVPEEVRAAVRAAAREAAAAAGVALRFEEAEDEEAAEELRERLLAEAEEEGYDAVGVLVLTSPEMSAERAIAYVRALVAFVAARVARLEA
Consider B10, for which the “median log2 fold change” value is -0.0786.

B11: FBXL12_hotspot_186_40 (protein)
chain: MELRVRFSPDMSVAQRRAGADIAVAILEGLAERGEIEELVEAARSLLDSLEAARARIQDPEFAAVAAAALARIAAILEEAAKRYPENEEIKEALARVKAA
B11: the “median log2 fold change” value was found to be 0.165.

B12: FBXL12_hotspot_186_41 (protein)
chain: MEVRVSVPADAPLEVVRSTMKYAVELAKELKERGELEALASLGKSLVKLRKELKKAGAPEEKLKAVDEAIKEVAKILEEALKEHPDNEELKKALEELKKA
Turning to B12, the “median log2 fold change” value amounted to 0.34.

B13: FBXL12_hotspot_16_20 (protein)
chain: KIMIIRVVAGTEEEARSSVETAKKIAIGLMEAGVDAIILEAIAEKEELLPFLKELVEEKEKELREAAKKYGAKLRILVGTLDDLEELRAQAEAIAAELEA
B13: the “median log2 fold change” value was -0.134.

B14: FBXL12_hotspot_141_11 (protein)
chain: KGLLIVIMTSSIPEEKREEIKKHAEEAAKKAGIELIFEVAENEEEAEKIKEELLKEAEEKGYDVIGVLTVTDPNMDVERVKAYVEALVEWIKAKLEQLKA
As to B14, the “median log2 fold change” value worked out at 0.126.

B15: FBXL12_hotspot_147_12 (protein)
chain: REMTVVVQLGSSAESTAAYAAEVVLGLAQAGVDRIRVVVRTRDHEQALLAARELARADARAPASVTIELTFEGLTPEQVAEALAVYAETLAAERARLAAA
Consider B15, for which the “median log2 fold change” value is -0.623.

B16: FBXL12_hotspot_16_18 (protein)
chain: REIIVVVGLLEAERVESTLTTARDIVAGLREAGVDRVDVVIYTETPEAAAKLAELRPTIVAAIEAEVAAAGGRLSVHDTREAAEATREAILAEIDEREAA
Turning to B16, the “median log2 fold change” value worked out at 0.0965.

B17: FBXL12_hotspot_16_19 (protein)
chain: KDIILSVGVEEAERVEPSLELALEIVKGLKEAGVDRINVVIYAETEEAYKKIEELKDTILKEIEEAVKEAGGKLSVHKTKEAAEKEIERILEEIDKREEE
For B17, the “median log2 fold change” value is -0.0797.

B18: FBXL12_hotspot_186_30 (protein)
chain: MDLEVRVGLGEDLETTKSTLDYAVALAEALAARGLTASLVSLARSVRESAIEVLKKTKDEEIYEAILEALKRMAEIVKDNPEALAIVEEAIKEVEKLKKE
On to B18, for which the “median log2 fold change” value was 0.1.

B19: FBXL12_hotspot_16_21 (protein)
chain: KIMIIKVVAPTEEAARSGIETATKIAKGLMEAGVDAIILLAVAEEEALLPFLEELVEKHKEELEEAAKKYGAKLKVIVGTRADLAALEAEAEAIAAELEA
Regarding B19, the “median log2 fold change” value is -0.165.

B20: FBXL12_hotspot_186_37 (protein)
chain: MLLRVSFSPDDSPAQIQAGVDIAVAIVEGLAERGRLEDFVEAARSLLESLRANAARIKRPEAQAVFDAAVARLAEIAEEVAERYPENEEIKELLEELREA
On to B20, for which the “median log2 fold change” value came to 0.172.

B21: FBXL12_hotspot_186_26 (protein)
chain: MDLQIRVTLSPDLETARSGLEYAVGLLESLVERGLLESARSLVRSLIEAARKLVKETKDPEVRAAVIEALRRVAEILAKRPELEESRRLVEEAIKELEEE
With B21, the “median log2 fold change” value was determined as 0.196.

B22: FBXL12_hotspot_186_33 (protein)
chain: MELRVSLSADMTPEQMRANAEIAVAIVAGLAERGRVEDLVAAARSLAASLRAAVARLQRPEVAAIAAEALARLAEIVAAAAARHPDNEDLRAALAELRAA
Turning to B22, the “median log2 fold change” value stood at 0.143.

B23: FBXL12_hotspot_16_22 (protein)
chain: KIMIIKVVAATPEAARGTIETATKIAKGLMEAGVDAVILQAVAEKEEILPFLKELVEEKEKELKEVAKKYGSKLEVFVGTAADLEELEKEVKEKEKELEA
As to B23, the “median log2 fold change” value came out at 0.0857.

B24: FBXL12_hotspot_186_38 (protein)
chain: MELRIRFSPTMSVEQMRAGAQIAVDILRELARRGRWEDLVEAARSLLESLRAARARIRDPEFAEVAAEALERVAAILEEAAKRHPDDEAIHAALEEVKAA
Take B24: the “median log2 fold change” value was -0.00819.

B25: FBXL12_hotspot_186_35 (protein)
chain: MKLRISFAPTDSPEQIRAGVDIAVAIVAGLAAAGRLEDFVEAVRSLLESLQANRARIQRPEHHAVFDAAIERLAALAAEVAAAHPDNAEVAAALARLKAA
As for B25, the “median log2 fold change” value was found to be 0.0482.

B26: FBXL12_hotspot_16_23 (protein)
chain: KIMVVRVRGRTPEELRPTLDRAVEIAIGLMKAGVDAIIFVAVVERAEDLPAVEALVAERRAALEAAAKEHGSKLEVVVGVAADEEAVEARVKALEEELEA
As to B26, the “median log2 fold change” value worked out at 0.127.

B27: FBXL12_hotspot_147_13 (protein)
chain: REVTVVVQLGAQAESTARYAAELVVGLGEAGVGRIRVVVRSARLEDALLAARELARAVARLPESVEVEVTFEGLSPEDVARARAVYEATLAAERAAQAAA
Turning to B27, the “median log2 fold change” value is -0.0622.

B28: FBXL12_hotspot_186_29 (protein)
chain: SDLQVRVRLGDDLETTRSTLEYAVALAAALKARGLTASLRSLARSVRESAIARLRASDDPEIYEAIRAALEALAAVVADDPEARAIVEEALAEVERLRAE
On to B28, for which the “median log2 fold change” value is -0.229.

B29: FBXL12_hotspot_16_17 (protein)
chain: RDIVVVVGLLTAERVRSTLERAAEIVEGLRAAGVDRINVVIYAETEEAWAELERLEPTIVARIRAAVAAAGGELHIHRTREEAEKTREEILAEIDEEEEA
Consider B29, for which the “median log2 fold change” value came out at 0.0399.

B30: FBXL12_hotspot_162_16 (protein)
chain: MKRLLILSFVIKATESPEEAKKRLKQFEEYALEMIEEALKNPEFKVVVVLASDGSPEDLEWVKEAAKRIKEKFPEVEVEVFETGEAAEKRIEELEEEAER
As for B30, the “median log2 fold change” value was -0.0487.

B31: FBXL12_hotspot_186_25 (protein)
chain: QRIEVRVSFSEDLEQARAGLELAIGLLEALLARGLIESAASLARSTVRAARELAARTDDEEVKRLLAEGLERIAEILRKHPELAEELEEVERAAREIRER
As to B31, the “median log2 fold change” value amounted to 0.0938.

B32: FBXL12_hotspot_16_24 (protein)
chain: PVRILVIRQASTQRTPEGVAYQREAAVAAARAGMDAVILVGLAEREEDVPEMEALVADFEAAVRAANPDIIVEGAVARTEEEAEALKAALLARVEARLAA
As for B32, the “median log2 fold change” value amounted to 0.171.
